Laboratory results taken from PubChem BioAssay.
Active and inactive are the calls of the source.

Columns and labels:
[1] = system: PRMT1 (protein arginine N-methyltransferase 1); test: small molecules binding arginine methyltransferase PRMT1 – biochemical, small-molecule microarray, 635 nm fluorescence, primary screen (AID 1088); conditions: higher = more signal;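 note: binding of Prmt1 protein to compounds spotted on small-molecule microarray slides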
[2] = growth effects on S. cerevisiae YJM789 – YJM789 clinical isolate, OD600, 24 h, basal, primary screen (AID 1089); conditions: higher = more signal, called active from +8 up or from −8 down;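 note: growth of clinical yeast isolate S. cerevisiae YJM 789 seeded 1000 cells per well; test concentration not given here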
[3] = S. pombe growth modifiers, basal conditions – strain 972, OD600, 24 h, no modulator, primary screen (AID 1090);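 note: basal condition with compound alone and no growth modifier present; test concentration not given here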; conditions: S. pombe 972 growth, higher = more signal, called active from +8 up or from −8 down
[4] = budding yeast growth modifiers under rapamycin – strain BY4716, OD600, 96 h, primary screen (AID 1091); note: test concentration not given here; conditions: S. cerevisiae BY4716 + rapamycin, higher = more signal, called active from +8 up or from −8 down
[5] = molecular target: Torsin-1A-interacting protein 2 (Homo sapiens) (UniProt Q8NFQ8); test: small molecules binding lysate-expressed LULL1 – cell lysate, human LULL1 lysate, 635/667 nm fluorescence, primary screen (AID 1092); conditions: small-molecule microarray, hLULL1 lysate binding, 635 nm fluorescence; higher = more signal;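 note: probe is lysate of COS7 cells overexpressing human LULL1; score merges per-feature 667 nm fluorescence with signal-to-noise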
Chain of Torsin-1A-interacting protein 2 (Homo sapiens) (Q8NFQ8 whole entry, looked up): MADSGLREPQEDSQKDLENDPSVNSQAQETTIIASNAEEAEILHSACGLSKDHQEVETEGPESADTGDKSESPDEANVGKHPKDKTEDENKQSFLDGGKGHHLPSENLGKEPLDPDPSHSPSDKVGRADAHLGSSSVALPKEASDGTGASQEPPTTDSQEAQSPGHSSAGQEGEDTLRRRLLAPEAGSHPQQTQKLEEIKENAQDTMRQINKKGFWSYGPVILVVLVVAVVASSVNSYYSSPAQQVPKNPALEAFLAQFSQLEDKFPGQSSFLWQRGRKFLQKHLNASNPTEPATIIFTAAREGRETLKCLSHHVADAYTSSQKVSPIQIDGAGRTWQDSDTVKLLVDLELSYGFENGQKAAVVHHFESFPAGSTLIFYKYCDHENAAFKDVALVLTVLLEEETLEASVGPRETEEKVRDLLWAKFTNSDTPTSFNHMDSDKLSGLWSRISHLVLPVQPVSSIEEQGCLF

[6] = optical density change of DRC41 E. coli – strain DRC41, OD650, 24 h, E. coli filamentation project, primary screen (AID 1093);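 note: MC1000 strain lacking acrAB efflux and sulA so SOS filamentation is blocked; test concentration not given here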; conditions: E. coli DRC41 growth, higher = more signal, called active from +8 up or from −8 down
[7] = probe aLefty2 binding to arrayed compounds – biochemical, biotinylated probe, 635/667 nm fluorescence, primary screen (AID 1094); conditions: small-molecule microarray, higher = more signal;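 note: score merges spot fluorescence near 667 nm with spot signal-to-noise ratio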
[8] = system: Noggin (protein binding on small-molecule microarray); test: small molecules binding Noggin protein – biochemical, 635/667 nm fluorescence, primary screen (AID 1095); conditions: 635 nm fluorescence, higher = more signal;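 note: score merges 667 nm feature fluorescence with signal to noise over triplicate slides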
[9] = molecular target: Neurogenic locus notch homolog protein 3 (Homo sapiens) (UniProt Q9UM47); test: small molecules binding NOTCH3 protein – biochemical, 635/667 nm fluorescence, primary screen (AID 1096); conditions: small-molecule microarray, 635 nm fluorescence, higher = more signal
Chain of Neurogenic locus notch homolog protein 3 (Homo sapiens) (Q9UM47 whole entry, looked up): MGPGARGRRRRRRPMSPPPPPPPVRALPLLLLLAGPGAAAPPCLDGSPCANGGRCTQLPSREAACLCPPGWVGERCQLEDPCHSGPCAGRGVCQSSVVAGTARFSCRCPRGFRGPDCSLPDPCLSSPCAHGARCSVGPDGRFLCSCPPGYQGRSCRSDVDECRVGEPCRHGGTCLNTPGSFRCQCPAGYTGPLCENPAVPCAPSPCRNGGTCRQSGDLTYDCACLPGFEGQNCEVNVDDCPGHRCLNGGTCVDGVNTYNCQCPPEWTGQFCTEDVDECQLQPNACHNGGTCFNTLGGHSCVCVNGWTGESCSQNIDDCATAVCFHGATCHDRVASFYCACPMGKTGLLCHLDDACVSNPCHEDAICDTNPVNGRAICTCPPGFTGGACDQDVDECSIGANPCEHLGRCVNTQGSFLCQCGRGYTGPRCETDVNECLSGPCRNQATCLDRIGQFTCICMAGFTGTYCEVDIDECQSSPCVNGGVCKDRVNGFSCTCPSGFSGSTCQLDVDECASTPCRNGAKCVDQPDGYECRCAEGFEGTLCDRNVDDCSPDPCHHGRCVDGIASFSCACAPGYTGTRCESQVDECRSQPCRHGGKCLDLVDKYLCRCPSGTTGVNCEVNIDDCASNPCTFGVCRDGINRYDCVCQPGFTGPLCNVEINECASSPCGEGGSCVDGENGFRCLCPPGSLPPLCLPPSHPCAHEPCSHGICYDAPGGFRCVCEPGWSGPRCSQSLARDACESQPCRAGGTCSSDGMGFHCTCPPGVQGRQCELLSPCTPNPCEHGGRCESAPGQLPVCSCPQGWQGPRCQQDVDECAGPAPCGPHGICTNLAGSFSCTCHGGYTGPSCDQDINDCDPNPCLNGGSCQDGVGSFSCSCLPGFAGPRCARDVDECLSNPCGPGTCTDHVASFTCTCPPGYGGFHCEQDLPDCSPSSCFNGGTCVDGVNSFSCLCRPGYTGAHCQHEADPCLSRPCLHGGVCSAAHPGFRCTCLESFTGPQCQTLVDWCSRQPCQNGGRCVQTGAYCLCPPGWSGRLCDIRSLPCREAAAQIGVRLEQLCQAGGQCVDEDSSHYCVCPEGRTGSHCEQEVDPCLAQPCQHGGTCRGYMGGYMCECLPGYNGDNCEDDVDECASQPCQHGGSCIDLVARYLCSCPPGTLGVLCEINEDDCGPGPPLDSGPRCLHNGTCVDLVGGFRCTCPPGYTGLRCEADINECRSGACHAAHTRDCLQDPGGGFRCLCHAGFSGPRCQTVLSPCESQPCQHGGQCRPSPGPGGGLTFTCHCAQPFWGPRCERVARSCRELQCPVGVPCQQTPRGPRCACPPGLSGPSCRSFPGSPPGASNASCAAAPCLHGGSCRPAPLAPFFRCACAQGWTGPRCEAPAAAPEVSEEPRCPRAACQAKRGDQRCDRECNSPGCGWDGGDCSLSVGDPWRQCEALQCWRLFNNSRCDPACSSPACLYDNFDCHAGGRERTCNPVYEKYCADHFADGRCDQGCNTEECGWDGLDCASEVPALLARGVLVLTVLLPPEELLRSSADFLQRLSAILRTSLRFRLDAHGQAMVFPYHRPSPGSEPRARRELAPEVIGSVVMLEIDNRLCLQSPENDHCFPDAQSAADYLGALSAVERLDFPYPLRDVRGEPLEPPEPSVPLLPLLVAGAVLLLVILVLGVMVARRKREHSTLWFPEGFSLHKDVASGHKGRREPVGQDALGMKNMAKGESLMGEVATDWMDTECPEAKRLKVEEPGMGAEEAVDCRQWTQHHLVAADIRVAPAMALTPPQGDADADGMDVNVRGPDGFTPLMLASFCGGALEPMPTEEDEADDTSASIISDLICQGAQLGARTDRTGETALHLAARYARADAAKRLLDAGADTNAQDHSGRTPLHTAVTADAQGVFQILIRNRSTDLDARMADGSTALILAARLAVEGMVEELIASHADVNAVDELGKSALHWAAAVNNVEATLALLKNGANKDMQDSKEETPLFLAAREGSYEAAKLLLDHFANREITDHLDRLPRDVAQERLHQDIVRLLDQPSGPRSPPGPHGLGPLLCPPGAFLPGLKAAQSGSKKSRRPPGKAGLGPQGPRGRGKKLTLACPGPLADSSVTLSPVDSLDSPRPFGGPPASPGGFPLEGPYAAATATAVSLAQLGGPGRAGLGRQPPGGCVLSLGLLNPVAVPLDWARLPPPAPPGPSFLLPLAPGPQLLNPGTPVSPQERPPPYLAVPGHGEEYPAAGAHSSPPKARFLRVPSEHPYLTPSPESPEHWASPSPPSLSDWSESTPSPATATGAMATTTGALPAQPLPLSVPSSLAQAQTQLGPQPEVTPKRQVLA

[10] = probe aEGFR binding to arrayed compounds – biochemical, biotinylated probe, 635/667 nm fluorescence, primary screen (AID 1097); conditions: small-molecule microarray, higher = more signal;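 note: probe is a biotinylated anti-EGFR antibody binding compounds printed on slides; score combines fluorescence near 667 nm and signal to noise of each spot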
[11] = system: Plasmodium falciparum Sir2 (PF13_0152, Sir2A); test: Plasmodium falciparum Sir2A binding compounds – biochemical, small-molecule microarray, 635 nm fluorescence, primary screen (AID 1098); conditions: fluorescence 635 nm, higher = more signal;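 note: score merges spot fluorescence intensity with its signal-to-noise ratio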
[12] = probe aDKK1 binding to arrayed compounds – biochemical, biotinylated probe, 635/667 nm fluorescence, primary screen (AID 1099); conditions: small-molecule microarray, higher = more signal;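 note: score merges 667nm spot fluorescence with signal to noise across triplicate slides; reference of the scale not given here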
[13] = probe aCHRDL2 binding to arrayed compounds – biochemical, biotinylated probe, 635/667 nm fluorescence, primary screen (AID 1100); conditions: small-molecule microarray, higher = more signal
[14] = change in splice reporter luminescence, either direction, cell-based, HEK293, spliceosome inhibition project, primary screen (AID 1101); conditions: HEK293 splicing luciferase reporter, 24 h, higher = more signal, called active from +8 up or from −8 down;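 note: HEK293 cells carrying a splicing-competent luciferase reporter gene; test concentration not given here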
[15] = molecular target: Fibroblast growth factor 10 (Homo sapiens) (UniProt O15520); test: compounds binding fibroblast growth factor 10 – biochemical, small-molecule microarray, 635 nm fluorescence, primary screen (AID 1102); conditions: FGF10 binding, fluorescence 635 nm, higher = more signal
Chain of Fibroblast growth factor 10 (Homo sapiens) (O15520 whole entry, looked up): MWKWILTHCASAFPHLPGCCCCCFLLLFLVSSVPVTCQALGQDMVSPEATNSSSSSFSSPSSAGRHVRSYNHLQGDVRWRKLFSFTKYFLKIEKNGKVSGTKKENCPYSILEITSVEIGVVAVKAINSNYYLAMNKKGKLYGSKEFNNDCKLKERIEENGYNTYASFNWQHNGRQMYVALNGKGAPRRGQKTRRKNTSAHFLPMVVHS

[16] = system: glycogen synthase kinase-3 (GSK3A per assay name; protocol says GSK3B); test: compounds binding glycogen synthase kinase-3 – biochemical, small-molecule microarray, 635 nm fluorescence, GSK3A, primary screen (AID 1103); conditions: fluorescence 635 nm, higher = more signal; note: the record names both GSK3A and GSK3B
[17] = molecular target: Epidermal growth factor receptor (Homo sapiens) (UniProt P00533); test: compounds binding epidermal growth factor receptor – biochemical, small-molecule microarray, 635 nm fluorescence, primary screen (AID 1104); conditions: EGFR binding, higher = more signal;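 note: score merges 667 nm emission intensity with spot signal to noise over triplicate slides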
Chain of Epidermal growth factor receptor (Homo sapiens) (P00533 whole entry, looked up): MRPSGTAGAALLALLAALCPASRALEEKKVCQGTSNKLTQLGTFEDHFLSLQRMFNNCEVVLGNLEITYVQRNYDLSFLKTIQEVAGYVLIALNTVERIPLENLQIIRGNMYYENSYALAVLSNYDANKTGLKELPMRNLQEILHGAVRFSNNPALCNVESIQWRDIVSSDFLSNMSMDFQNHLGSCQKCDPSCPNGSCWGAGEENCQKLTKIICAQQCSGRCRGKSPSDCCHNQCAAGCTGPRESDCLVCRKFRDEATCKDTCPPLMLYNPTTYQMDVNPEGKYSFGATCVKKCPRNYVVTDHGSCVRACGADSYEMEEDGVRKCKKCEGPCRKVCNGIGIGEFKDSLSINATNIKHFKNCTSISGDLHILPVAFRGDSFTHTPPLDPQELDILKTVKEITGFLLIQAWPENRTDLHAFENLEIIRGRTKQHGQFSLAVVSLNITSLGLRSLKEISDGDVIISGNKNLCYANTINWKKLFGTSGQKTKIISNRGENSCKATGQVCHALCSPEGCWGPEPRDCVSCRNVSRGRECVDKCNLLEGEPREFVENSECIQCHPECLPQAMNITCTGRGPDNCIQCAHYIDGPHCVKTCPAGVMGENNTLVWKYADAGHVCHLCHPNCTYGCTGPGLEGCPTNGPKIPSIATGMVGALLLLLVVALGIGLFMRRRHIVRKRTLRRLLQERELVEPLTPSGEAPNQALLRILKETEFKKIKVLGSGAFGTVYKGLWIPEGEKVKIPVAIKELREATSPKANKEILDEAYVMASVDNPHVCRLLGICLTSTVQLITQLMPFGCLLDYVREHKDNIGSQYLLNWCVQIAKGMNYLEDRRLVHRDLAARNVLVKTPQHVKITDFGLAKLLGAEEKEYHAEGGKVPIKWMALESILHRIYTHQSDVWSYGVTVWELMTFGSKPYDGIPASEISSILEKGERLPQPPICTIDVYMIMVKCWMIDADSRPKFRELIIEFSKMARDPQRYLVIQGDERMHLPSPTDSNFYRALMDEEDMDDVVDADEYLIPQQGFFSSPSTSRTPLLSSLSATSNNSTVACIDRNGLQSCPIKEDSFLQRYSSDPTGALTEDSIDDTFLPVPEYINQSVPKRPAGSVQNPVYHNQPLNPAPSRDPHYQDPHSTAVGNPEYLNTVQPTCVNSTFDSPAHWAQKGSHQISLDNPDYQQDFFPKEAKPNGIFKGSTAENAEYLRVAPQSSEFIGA

[18] = molecular target: Follistatin-related protein 3 (Homo sapiens) (UniProt O95633); test: compounds binding follistatin-related protein 3 – biochemical, small-molecule microarray, 635 nm fluorescence, primary screen (AID 1105); conditions: FSTL3 binding, higher = more signal;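 note: score merges emission near 667 nm and signal to noise per printed spot across three slides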
Chain of Follistatin-related protein 3 (Homo sapiens) (O95633 whole entry, looked up): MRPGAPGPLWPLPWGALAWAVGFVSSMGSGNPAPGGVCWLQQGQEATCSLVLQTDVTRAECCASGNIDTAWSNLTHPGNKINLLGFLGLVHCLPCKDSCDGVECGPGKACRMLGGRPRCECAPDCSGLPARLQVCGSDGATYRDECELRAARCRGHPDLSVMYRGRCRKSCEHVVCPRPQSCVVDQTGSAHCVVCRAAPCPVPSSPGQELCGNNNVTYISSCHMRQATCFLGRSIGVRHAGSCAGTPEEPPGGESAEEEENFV

[19] = molecular target: Dickkopf-related protein 1 (Homo sapiens) (UniProt O94907); test: small molecules binding DKK1 protein – biochemical, small-molecule microarray, 635 nm fluorescence scan, primary screen (AID 1106); conditions: higher = more signal;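 note: score merges emission near 667 nm with signal to noise over three replicate slides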
Chain of Dickkopf-related protein 1 (Homo sapiens) (O94907 whole entry, looked up): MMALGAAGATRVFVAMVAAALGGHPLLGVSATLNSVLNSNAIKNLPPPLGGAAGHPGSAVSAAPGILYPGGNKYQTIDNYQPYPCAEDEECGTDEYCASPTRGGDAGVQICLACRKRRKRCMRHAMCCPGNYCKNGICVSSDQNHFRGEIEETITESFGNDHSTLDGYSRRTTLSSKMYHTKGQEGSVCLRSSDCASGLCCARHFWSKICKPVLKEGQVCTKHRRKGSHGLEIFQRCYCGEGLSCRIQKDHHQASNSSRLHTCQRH

[20] = system: Inhibin beta A chain (activin A); test: small molecules binding activin A – biochemical, small-molecule microarray, 635 nm fluorescence scan, primary screen (AID 1107); conditions: INHBA, higher = more signal;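 note: mouse activin A protein probed at 4.33 µg/mL on printed slides; score merges bound-protein fluorescence near 667 nm with spot signal-to-noise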

Compound	composite z-score [1]	z-score [2]	z-score [3]	z-score [4]	composite z-score [5]	z-score [6]	composite z-score [7]	composite z-score [8]	composite z-score [9]	composite z-score [10]	composite z-score [11]	composite z-score [12]	composite z-score [13]	z-score [14]	composite z-score [15]	composite z-score [16]	composite z-score [17]	composite z-score [18]	composite z-score [19]	composite z-score [20]
Cc1ccc(S[C@]2(C(=O)NCCCN(C)C)CC(=O)N(Cc3ccccc3C(F)(F)F)[C@@H]2c2ccc(CO)cc2I)cc1	0.349	-1.34 (inactive)	-3.27 (inactive)	0.0267 (inactive)	3.18	-0.328 (inactive)	-0.323	-0.496	-0.174	-0.378	1.18	-0.473	-0.464	-0.425 (inactive)	-0.54	-0.605	-1.04	-0.402	-1.25	0.812
[N-]=[N+]=Nc1ccccc1C[C@]1(C(=O)N2CCOCC2)N=C(c2ccc(OCCCO)cc2)O[C@H]1c1ccccc1N=[N+]=[N-]	1.53	-3.46 (inactive)	-10.9 (active)	2.91 (inactive)	3.39	1.2 (inactive)	0.166	1.61	1.04	-0.0211	1.53	0.651	0.915	-0.591 (inactive)	1.41	1.31	0.857	1.47	1.42	1.3
C=CCNC(=O)[C@H]1[C@@H]2C(=O)O[C@@H](c3ccccc3)[C@@H](c3ccccc3)N2[C@@H](c2ccc(OCCO)cc2)[C@]12C(=O)Nc1ccccc12	1.18	1.24 (inactive)	0.259 (inactive)	2.84 (inactive)	3.36	1.35 (inactive)	-0.0785	0.167	0.457	-0.194	1.39	-0.106	0.747	-0.152 (inactive)	-0.0719	0.164	-0.129	0.227	-0.939	-0.329
CC(C)NC(=O)[C@@H]1c2ccccc2C(=O)N(Cc2ccccc2C(F)(F)F)[C@H]1c1ccc(CO)cc1	-0.123	-0.202 (inactive)	0.163 (inactive)	-1.04 (inactive)	2.36	-0.327 (inactive)	-0.241	-0.238	0.0828	0.668	1.68	1.35	0.218	0.438 (inactive)	0.697	-0.295	-0.08	0.147	-0.393	-0.349
COCCOC(=O)N1C(=O)[C@@]2(c3cc(C#CCC(C(=O)OC)C(=O)OC)ccc31)[C@H](c1ccc(O)cc1)N1[C@H](c3ccccc3)[C@H](c3ccccc3)OC(=O)[C@H]1[C@@H]2C(=O)Nc1nc2ccccc2s1	1.53	0.978 (inactive)	0.583 (inactive)	0.0726 (inactive)	2.76	0.338 (inactive)	0.0424	1.39	1.04	0.106	1.54	0.595	0.481	-1.12 (inactive)	0.972	1.27	0.594	1.38	0.91	1.11
NC(=O)NCC#Cc1ccc2c(c1)[C@]1(C(=O)N2)[C@H](c2ccc(OCCO)cc2)N2[C@H](c3ccccc3)[C@H](c3ccccc3)OC(=O)[C@H]2[C@@H]1C(=O)NC[C@H](O)c1ccccc1	0.26	2.87 (inactive)	1.98 (inactive)	3.9 (inactive)	0.741	2.55 (inactive)	0.0041	0.565	-0.311	-0.141	1.24	0.0619	0.909	0.199 (inactive)	0.131	-0.708	-0.256	-0.216	-0.229	0.902
O=C1N(CCS(=O)(=O)c2ccccc2)c2ccccc2C[C@]12N=C(c1ccc(OCCCO)cc1)O[C@@H]2c1ccccc1	1.48	2.51 (inactive)	0.762 (inactive)	4.39 (inactive)	3.12	0.568 (inactive)	0.225	0.83	1.09	-0.164	1.23	0.924	0.775	0.276 (inactive)	1.02	1.19	0.468	1.34	1.01	0.865
CCCC#C[Si](O[C@H](CC)c1cn(Cc2ccccc2)nn1)(C(C)C)C(C)C	1.49	-1.25 (inactive)	-14.6 (active)	-3.55 (inactive)	1.72	0.657 (inactive)	0.052	1.31	1.09	0.0458	0.524	0.109	-0.263	-0.539 (inactive)	0.852	0.49	0.375	1.11	0.576	-0.0374
COCCOC(=O)N1C(=O)[C@@]2(c3cc(C#CCCO)ccc31)[C@H](C(N)=O)[C@H]1C(=O)O[C@H](c3ccccc3)[C@H](c3ccccc3)N1[C@@H]2c1ccccc1OCCO	1.54	1.85 (inactive)	1.17 (inactive)	3.4 (inactive)	2.15	-0.497 (inactive)	0.319	0.989	1.15	0.105	1.59	0.7	0.694	-0.871 (inactive)	0.738	1.3	0.375	0.911	0.403	0.042
COc1ccccc1CN1C(=O)c2ccccc2[C@](Cc2ccccc2I)(C(=O)NCC(C)C)[C@@H]1c1ccc(CO)cc1	1.33	-0.747 (inactive)	-0.652 (inactive)	0.0134 (inactive)	2.11	2.2 (inactive)	0.103	-0.371	0.139	-0.0721	1.66	0.736	1.01	0.0236 (inactive)	-0.0272	-0.0773	-1.19	-0.408	-1.27	-0.316
